The results in this text go back to PubChem BioAssay AID463173 (ICCB-Longwood Screening Facility, Harvard Medical School, 2010).

The campaign covered roughly 52,000 compounds. About 4,300 (8.3%) were called active. Only a selection was taken, and actives are over-represented in it overall. Unmarked numbers belong to inactive results. No stated cut-off is given here; in the data, active means survival mostly below about 52% (no sharp cut-off); inactive means mostly above about 56%.

The test system of this assay is DeltatarO mutant. The experiment in a line: S. aureus survival, RN4220 and DeltatarO strains – OD600, teichoic acid synthesis inhibitors, primary screen (AID 463173). The note with it: S. aureus RN4220 wild type/DeltatarO growth, OD600, 18 h, stronger effect = lower value, screened at 18.75 µg/mL (by protocol).
On to `CCOc1ccc(-n2cc(-c3ccccc3)c3c(N4CCC(C)CC4)ncnc32)cc1`, for which the survival is 90%.

For the molecule `COC(=O)c1c(NC(=O)c2cccc(OC)c2)sc2c1CCC(C(C)(C)C)C2` (configuration not stated), the survival was 43% (active).

In the case of `CC(C)C(=O)N1C2CCC1CC(O)(c1ccccc1F)C2` (configuration not stated), the survival is 86%.

Take `Cc1nc(CC(=O)Nc2ccc(N(C)C)cc2)cs1`: the survival is 45% (active).

`O=C(NCCc1ccccc1)c1ccc2c(c1)N(Cc1ccc(Cl)cc1)C(=O)CS2`: the survival was 144%.

With `Clc1ccc(CN2CCN(c3ncnc4sc5c(c34)CCCC5)CC2)cc1Cl`, the survival was 107%.

As to `COc1cccc(C2C(C(N)=O)=C(C)Nc3ncnn32)c1` (configuration not stated), the survival is 71%.

For `CN1CCN(C(=O)C2CCCCC2C(=O)O)CC1` (configuration not stated), the survival was 78%.

Take `COc1ccc(NC(=O)Cn2c(=O)nc(-c3ccccc3)c3ccccc32)cc1OC`: the survival is 78%.

As for `COc1ccc2oc(=O)c(C(=O)NCc3cccnc3)cc2c1`, the survival was 83%.

`CCOc1ccc2c(c1)NC(c1cccs1)=NC(c1ccc(F)cc1)=N2`: the survival was 50%.

As for `CNC(=O)c1cc(-c2ccc(OC)cc2)nc2ccccc12`, the survival is 77%.

Consider `C=CCSc1nnc(-c2ccccc2)n1-c1ccccc1`, for which the survival is 103%.

`COc1cccc(-n2c(=O)c3c(C)c(C)sc3n(CC(=O)NCc3ccccc3)c2=O)c1`: the survival is 102%.

`Cc1ccc(NC(=O)CSc2cc(=O)n(C)c3ccc(Cl)cc23)c(Br)c1`: the survival is 79%.

With `CC(C)c1ccccc1Oc1c(C(F)(F)F)oc2c(CN3CCN(C)CC3)c(O)ccc2c1=O`, the survival was 49%.

On to `COCCOC(=O)Cn1nnc2sc(-c3ccccc3)cc2c1=O`, for which the survival is 65%.

Turning to `Cc1cc(N2CCC(C)CC2)nc2ccc(NC(=O)Cc3c(F)cccc3Cl)cc12`, the survival is 56%.

With `COc1cc(Cl)c(C)cc1Nc1c2c(nc3ccccc13)CCC2`, the survival was 70%.

With `Cc1ccc(CNC(=O)CN2C(=O)CC(c3ccc(C)c(C)c3)=Nc3ccccc32)cc1`, the survival was 52% (active).

With `CCCCN1CC(c2nc3ccccc3n2CCCCOc2ccc(C)c(C)c2)CC1=O` (configuration not stated), the survival was 20% (active).

`CC(=O)Nc1nonc1-c1nnc(SCC(=O)Nc2ccc(F)cc2F)n1-c1ccccc1`: the survival is 13% (active).

As for `O=C(O)CCC(=O)Nc1ccc2c(c1)oc1ccccc12`, the survival is 86%.

As to `CCOc1cccc(C(=O)Nc2nnc(S(=O)(=O)N(C)c3ccc(C)cc3)s2)c1`, the survival is 75%.

With `O=C(CSc1ncc(-c2ccccc2)[nH]1)Nc1cccc(C(F)(F)F)c1`, the survival was 12% (active).

For the molecule `COc1ccc(Cn2ccn(Cc3cccc(Cl)c3)c(=O)c2=O)cc1`, the survival is 112%.

In the case of `Cc1sc(-n2cccc2)c(C(C)NC(=O)Nc2ccccc2Cl)c1C` (configuration not stated), the survival was 61%.

In the case of `COc1ccc(C)cc1NS(=O)(=O)c1c(C(=O)N2CCC(C)CC2)c(C)n(C)c1C`, the survival was 89%.

For `CC(C)CNC(=O)C1CCN(S(=O)(=O)c2ccc(-n3cnnn3)cc2)CC1`, the survival was 86%.

For the molecule `COc1cccc(C(=O)c2cn(CC(=O)Nc3cccc(C)c3C)c3nc(C)ccc3c2=O)c1`, the survival is 67%.

`CCc1nc2ccccc2n1CCCCOc1ccccc1C`: the survival was 0% (active).

In the case of `Cc1ccc(-c2onc(C)c2C)cc1S(=O)(=O)Nc1ccc(Cl)cn1`, the survival is 97%.

With `Cc1c(Cl)cccc1NC(=O)CC(c1ccc(F)cc1)N1Cc2ccccc2C1=O` (configuration not stated), the survival is 37% (active).

For `COc1ccccc1Nc1nn2c(=O)c3ccc(C(=O)N4CCCC(C)C4)cc3nc2s1` (configuration not stated), the survival was 61%.

Take `CC1OC(Nc2ccc(OC(F)(F)F)cc2)C(O)C(O)C1O` (configuration not stated): the survival was 84%.

`CCN(CC)CCCNC(=O)C1CCN(S(C)(=O)=O)CC1`: the survival was 85%.

Turning to `Cc1ccc(C)c(CN2C(=O)C(O)(c3c(C)[nH]c4ccccc34)c3ccccc32)c1` (configuration not stated), the survival was 51%.

As for `COc1ccc(C(=O)c2oc3ccccc3c2NC(=O)c2cccc(OC)c2)cc1`, the survival is 58%.

Take `O=S(=O)(c1ccc(F)cc1)N1CCCCC1`: the survival was 86%.

With `Cc1ccc(Cl)cc1NC(=O)c1ccc(NC(=O)N2CCSc3ncccc32)cc1`, the survival is 79%.

Turning to `CCOc1cccc(NC(=O)c2ccc(F)c(S(=O)(=O)N(CC)c3cccc(C)c3)c2)c1`, the survival is 86%.

With `CCN1C(C(=O)c2ccccc2)=C(OC(=O)C(C)C)c2ccccc2S1(=O)=O`, the survival was 67%.

Take `COC(=O)C(C)Oc1ccc(N2C(=O)c3ccccc3C2=O)cc1` (configuration not stated): the survival was 75%.

`CN(C(=O)C1CCCN(c2ncnc3c2nc2n3CCCCC2)C1)c1ccccc1F` (configuration not stated): the survival is 81%.

As to `Cc1cc(C)nc(NS(=O)(=O)c2ccc(NC(=O)COc3ccc(C(C)(C)C)cc3)cc2)n1`, the survival was 56%.

Turning to `Cc1ccc(NC(=O)c2c(C)oc3nc(C)nc(N4CCCC4)c23)c(C)c1`, the survival was 70%.

Take `COCCNC(=O)CSc1nc(-c2ccc(C)cc2)[nH]c1-c1ccc(OC)cc1`: the survival was 84%.

As to `CCC(=O)Nc1ccccc1-c1nc2ccccc2n(C(CC)C(=O)Nc2cccc(C(C)=O)c2)c1=O` (configuration not stated), the survival was 91%.

On to `CCN(CC)C(=O)Cn1ncc2c([nH]c3ccccc32)c1=O`, for which the survival is 118%.

Take `O=C(Nc1ccc(-c2nc3cc(Cl)ccc3o2)cc1)c1cc(Br)ccc1Cl`: the survival was 93%.

Take `COc1ccc(C(=O)CN2CCC(N3CCCCC3)CC2)cc1`: the survival is 92%.

Regarding `O=C(COc1ccccc1Cl)Nc1ccccc1OCc1cc(=O)n2ccccc2n1`, the survival was 92%.

As for `CCCN(CCC)CCCNC(=O)Cn1ncc2c3ccccc3n(Cc3ccccc3F)c2c1=O`, the survival is 129%.

As to `Cc1ccccc1CNC(=O)c1ccc(Cn2c(SCc3ccccc3)nc3cccnc32)cc1`, the survival is 0% (active).

Turning to `Cc1cc(C)cc(C(=O)NCC(c2ccc(N(C)C)cc2)N2CCCC2)c1` (configuration not stated), the survival is 95%.

`CCOc1ccc(-n2c(=O)c3c(C)c(C)sc3n(Cc3c(F)cccc3Cl)c2=O)cc1`: the survival was 96%.

As to `Cc1ccc(-c2nnc(SCC(=O)N3CCc4ccccc43)o2)cc1`, the survival is 95%.
